In PubChem BioAssay (NCATS) one finds Potency data, which are given here for eight compounds.

Test [1] is described as follows: S16 Schwann cell viability assay (CellTiter-Glo assay) (AID 624031).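 Note: native untransfected S16 rat Schwann cells; nearly all actives have a fitted effect of over 70% in size.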 The gist of the method: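 Counter-screen for cytotoxicity: parental S16 rat Schwann cells lacking the PMP22 reporters, treated 24 h with compound, viability from cellular ATP by CellTiter-Glo luminescence, normalized to DMSO (0%) and no-cell wells.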
A general note: ATP-based viability assays read luminescence as a measure of living cells.

The next test relates to 3D7. As to the kind of experiment: qHTS profiling for inhibitors of Plasmodium falciparum proliferation (AID 504749). Note: nearly all actives have a fitted effect of over 60% in size. Note: potency is the fitted concentration of half-maximal effect. The settings on record: P. falciparum in erythrocytes, SYBR Green DNA, 72 h; series mostly up to 28.7 µM. The gist of the method:
(§1)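 P. falciparum-infected erythrocytes (0.3% parasitemia, 2.5% hematocrit) incubated with compound 72 h at 37 C, 5% CO2. Parasite DNA detected by SYBR Green after lysis, overnight at room temperature; normalised to 0.29 uM artemisinin and DMSO.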
(In general: Quantitative high-throughput screening tests each substance at several concentrations.)

A further test relates to AS120. Described as above. The settings on record: P. falciparum in erythrocytes, SYBR Green DNA, 72 h; series mostly up to 28.7 µM. The gist of the method:
as §1

In the next test the test system is CP194. The description is as above. The settings on record: P. falciparum in erythrocytes, SYBR Green DNA, 72 h; series mostly up to 28.7 µM. Summed up: as §1
For the next test, the system named is CP217. Described as above. Particulars: P. falciparum in erythrocytes, SYBR Green DNA, 72 h; series mostly up to 28.7 µM. Summed up:
as §1

In the next test the test system is CP252. Described as above. The settings on record: P. falciparum in erythrocytes, SYBR Green DNA, 72 h; series mostly up to 28.7 µM. Summed up:
as §1

For another test, the system named is CP256. The test is described as above. Particulars: P. falciparum in erythrocytes, SYBR Green DNA, 72 h; series mostly up to 28.7 µM. The gist of the method:
as §1

The test system of another test is CP260. The description is as above. The settings on record: P. falciparum in erythrocytes, SYBR Green DNA, 72 h; series mostly up to 28.7 µM. The gist of the method: as §1
A further test concerns CP265. The description is as above. The settings on record: P. falciparum in erythrocytes, SYBR Green DNA, 72 h; series mostly up to 28.7 µM. The gist of the method:
as §1

The test system of another test is CP291. The description is as above. Particulars: P. falciparum in erythrocytes, SYBR Green DNA, 72 h; series mostly up to 28.7 µM. The gist of the method:
as §1

Another test has as its system CP335. Described as above. Particulars: P. falciparum in erythrocytes, SYBR Green DNA, 72 h; series mostly up to 28.7 µM. The gist of the method: as §1
Another test concerns DFO2036. The test is described as above. The settings on record: P. falciparum in erythrocytes, SYBR Green DNA, 72 h; series mostly up to 28.7 µM. Summed up: as §1
The subject of the next test is DIV14. The test is described as above. Particulars: P. falciparum in erythrocytes, SYBR Green DNA, 72 h; series mostly up to 28.7 µM. Summed up:
as §1

The test system of the next test is GB4. The test is described as above. The settings on record: P. falciparum in erythrocytes, SYBR Green DNA, 72 h; series mostly up to 28.7 µM. Summed up:
as §1

The next test deals with HB3. The description is as above. Particulars: P. falciparum in erythrocytes, SYBR Green DNA, 72 h; series mostly up to 28.7 µM. The gist of the method: as §1
A further test concerns N140. The test is described as above. The settings on record: P. falciparum in erythrocytes, SYBR Green DNA, 72 h; series mostly up to 28.7 µM. The gist of the method:
as §1

The test system of another test is P94_40. The description is as above. Particulars: P. falciparum in erythrocytes, SYBR Green DNA, 72 h; series mostly up to 28.7 µM. The gist of the method: as §1
The test system of the next test is PAD. The test is described as above. The settings on record: P. falciparum in erythrocytes, SYBR Green DNA, 72 h; series mostly up to 28.7 µM. The gist of the method: as §1
Another test concerns PC26. The description is as above. The settings on record: P. falciparum in erythrocytes, SYBR Green DNA, 72 h; series mostly up to 28.7 µM. The gist of the method: as §1
The subject of another test is TAB113. The description is as above. The settings on record: P. falciparum in erythrocytes, SYBR Green DNA, 72 h; series mostly up to 28.7 µM. The gist of the method: as §1

Results filed as inconclusive are left out. Calls of active or inactive are those of the source. Calls come from the whole dose curve; as a rule, active = well fitted curve in the direction sought with a large enough effect; inconclusive = small, poorly fitted or top-dose-only effect, or another doubt; inactive = no such curve, though single readings can be large; an effect the other way counts as inactive or inconclusive.

As for `O=[N+]([O-])OC1CO[C@H]2C(O[N+](=O)[O-])COC12` (some centres undefined), the Potency result (in test [1]; in the test with 3D7; in the test on AS120; in the test on CP194; in the test on CP217; in the test on CP252) was “inactive” in each case. Moreover, the Potency result in the test with CP256, in the test with CP260, with CP265, in the test with CP291, with CP335 and in the test with DFO2036 was “inactive” each time. The Potency entry with DIV14, in the test on GB4, with HB3, in the test with N140, with P94_40 and in the test with PAD was “inactive” in each case. Moreover, the Potency result with PC26 and in the test on TAB113 was “inactive” each time.
As to `CC(=O)O[C@H]1C[C@H](O[C@H]2[C@@H](O)CC(O[C@H]3[C@@H](O)C[C@H](O[C@H]4CC[C@@]5(C)[C@H](CC[C@@H]6[C@@H]5CC[C@]5(C)[C@@H](C7=CC(=O)OC7)CC[C@]65O)C4)O[C@@H]3C)O[C@@H]2C)O[C@H](C)[C@H]1O[C@@H]1O[C@H](CO)[C@@H](O)[C@H](O)[C@H]1O` (some centres undefined), the Potency result (in [1]; in the test with AS120; with CP194; with CP217; in the test with CP252; in the test on CP256) was “inactive” each time. For the same compound, the Potency entry in the test with CP260, in the test on CP265, in the test on CP291, with CP335, in the test on DFO2036 and in the test on GB4 was “inactive” throughout. The Potency entry in the test with HB3, in the test with N140, in the test with P94_40, with PAD and in the test on TAB113 was “inactive” throughout.
Take `CC(=O)Oc1ccc2c3c1OC1[C@@H](OC(C)=O)C=C[C@H]4[C@H](C2)N(C)CC[C@]314` (some centres undefined): the Potency result (in test [1]; in the test on 3D7; with AS120; with CP194; in the test on CP217; in the test with CP252) was “inactive” each time. Moreover, the Potency entry in the test with CP256, in the test with CP260, in the test with CP265, in the test on CP291, in the test with CP335 and with DFO2036 was “inactive” in each case. In addition, the Potency entry in the test on DIV14, in the test with GB4, in the test with HB3, with N140, in the test with P94_40 and in the test with PAD was “inactive” throughout. In addition, the Potency entry in the test with PC26 and with TAB113 was “inactive” each time.
`CCCN1CCCC2Cc3nc(N)ncc3CC21` (centres undefined): the Potency entry (in test [1]; with 3D7; in the test on AS120; in the test on CP194; in the test with CP217; with CP252) was “inactive” in each case. Further, the Potency entry with CP256, in the test on CP260, in the test on CP265, with CP291, in the test with CP335 and in the test on DFO2036 was “inactive” each time. Besides, the Potency entry with DIV14, with GB4, in the test with HB3, in the test with N140, with P94_40 and with PAD was “inactive” throughout. Also, the Potency entry with PC26 and in the test on TAB113 was “inactive” each time.
As to `C#CCN1CC(=O)N(COC(=O)[C@@H]2[C@@H](C=C(C)C)C2(C)C)C1=O`, the Potency result (in test [1]; in the test on 3D7; in the test with AS120; with CP194; in the test with CP217; in the test on CP252) was “inactive” each time. Besides, the Potency entry in the test with CP256, in the test on CP260, in the test with CP265, in the test on CP291, in the test with CP335 and with DFO2036 was “inactive” in each case. Further, the Potency entry in the test on DIV14, with GB4, in the test on HB3, in the test on N140, in the test with P94_40 and in the test on PAD was “inactive” in each case. In addition, the Potency entry with PC26 and with TAB113 was “inactive” in each case.
Regarding `Nc1nc(O)c(-c2ccccc2)o1`, the Potency result in the test with 3D7, in the test with AS120, in the test with CP194, in the test with CP217, with CP252 and in the test on CP256 was “inactive” in each case. Besides, the Potency entry in the test on CP260, with CP265, in the test on CP291, in the test on CP335, in the test with DFO2036 and in the test with DIV14 was “inactive” each time. For the same compound, the Potency entry in the test with GB4, in the test on HB3, in the test on N140, in the test on P94_40, in the test with PAD and in the test with PC26 was “inactive” in each case.
In the case of `COC(=O)C1C(OC(=O)c2ccccc2)CC2CCC1N2C` (centres undefined), the Potency result (in test [1]; with 3D7; with AS120; in the test with CP194; in the test with CP217; in the test on CP252) was “inactive” in each case. The Potency entry in the test with CP256, in the test with CP260, in the test on CP265, in the test on CP291, in the test on CP335 and in the test on DFO2036 was “inactive” throughout. Also, the Potency result in the test on DIV14, with GB4, in the test with HB3, with N140, in the test on P94_40 and in the test on PAD was “inactive” throughout. Besides, the Potency result in the test with PC26 and with TAB113 was “inactive” in each case.
Consider `CCN(CC)C(=O)N[C@@H]1C=C2c3cccc4[nH]cc(c34)C[C@H]2N(C)C1`, for which the Potency with AS120 was 12.6 µM (active); in the test on CP265, 10 µM (active); in the test with DIV14, 13.5 µM (active); with GB4 it was 8.49 µM (active); in the test with N140 it was 12.6 µM (active); in the test with P94_40, 8.91 µM (active). In addition, the values for the Potency in the test on PC26 and in the test on TAB113 were 12 µM (active) and 7.94 µM (active), respectively. Besides, the Potency result in the test on DFO2036 is “inactive”.
